Results taken from PubChem BioAssay (Tox21).
Inconclusive results are not listed. Values without a mark were called inactive. Active and inactive are the calls of the source. Calls follow the shape of the full dose curve.

test: qHTS assay for small molecule agonists of the p53 signaling pathway - cell viability (AID 651633); settings: p53RE-bla HCT-116 viability, ATP luminescence, 16 h; series mostly up to 83.3 µM; activity change, negative = cytotoxicity: at the top concentration;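 also: p53RE-bla HCT reporter cells with a stable beta-lactamase p53 reporter; nearly all actives have a fitted effect of over 30% in size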
Procedure, shortened: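 p53RE-bla cells, seeded at 4,000 per well and rested 5 h at 37 C/5% CO2, received compounds in DMSO for 16 h at 37 C. CellTiter-Glo was then added, and luminescence was read after 30 min at room temperature to gauge cytotoxicity.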
% is scaled to controls: 0 for no effect and ±100 for the full control effect.

Row | Structure (SMILES) | activity change, negative = cytotoxicity | outcome
1 | C[N+](C)(C)CCCCCC[N+](C)(C)C | 3.31% | 
2 | NS(=O)(=O)c1cc2c(cc1Cl)NC(C1CC3C=CC1C3)NS2(=O)=O (stereo not given) | 26.7% | 
3 | OCCOc1ccc(OCCO)cc1 | 12.1% [at 95.3 µM] | 
4 | COC(C)(C)CCCC(C)CC=O (stereo not given) | 13% | 
5 | CCOC(=O)CCC(C)=O | 21.7% | 
6 | NC(=O)COCCN1CCN(C(c2ccccc2)c2ccc(Cl)cc2)CC1 (stereo not given) | -7.98% | 
7 | C=CCCCCCCCCC=O | 6.19% | 
8 | NS(=O)(=O)c1ccc(C(=O)O)cc1 | 9.46% | 
9 | CC[N+](C)(C)c1cccc(O)c1 | 19.7% [at 39.1 µM] | 
10 | O=C(O)CCCc1ccccc1 | 27.3% | 
11 | CC(=O)c1ccccc1O | 20.9% | 
12 | Cc1cccn2c(=O)c(-c3nnn[nH]3)cnc12 | -14% | 
13 | c1ccc([C@H]2CN3CCSC3=N2)cc1 | 10.1% | 
14 | CC(C[N+](C)(C)C)OC(N)=O (stereo not given) | 12.8% | 
15 | CCCCCCCCS(=O)(=O)Cl | -17.2% [at 95.3 µM] | 
16 | O=[N+]([O-])c1ccc(F)cc1F | -18.6% [at 95.3 µM] | 
17 | CC(=O)OCC(=O)[C@@]1(O)CCC2C3CCC4=CC(=O)CC[C@]4(C)C3[C@@H](O)C[C@@]21C (stereo not given in full) | 13.3% | 
18 | COC(=O)c1c(Cl)c(Cl)c(C(=O)OC)c(Cl)c1Cl | -11% | 
19 | O=C1CCCC(=O)C1 | 7.03% | 
20 | CCOC(=O)c1ccc(C)cc1 | 3.63% | 

Row | Structure (SMILES) | activity change, negative = cytotoxicity | outcome
21 | O=C(CCCN1CCN(c2ccccn2)CC1)c1ccc(F)cc1 | 5.25% | 
22 | CC1(C)C(O)C(C)(C)C1O (stereo not given) | -8.1% | 
23 | CC/C=C\CC/C=C/C(OCC)OCC | 19.8% | 
24 | COc1c(N2C[C@@H]3CCCN[C@@H]3C2)c(F)cc2c(=O)c(C(=O)O)cn(C3CC3)c12 |  | inactive
25 | COC(=O)[C@@H](N)Cc1ccc(O)c(O)c1 | 4.88% | 
26 | CCN1CCC[C@H]1CNC(=O)c1c(O)c(Cl)cc(Cl)c1OC | 22.1% | 
27 | OC(CCN1CCCCC1)(c1ccccc1)C1CC2C=CC1C2 (stereo not given) |  | inactive
28 | C1CN(CCOCCN2CCOCC2)CCO1 | 7.12% | 
29 | COc1nc(N)nc2c1ncn2[C@@H]1O[C@H](CO)[C@@H](O)[C@@H]1O | 9.98% | 
30 | C=C[Si](OC(=C)C)(OC(=C)C)OC(=C)C | 17.1% | 
31 | CCOC(C)(C)C | 5.37% [at 95.3 µM] | 
32 | C=CCS(=O)(=O)O | 17.6% | 
33 | CC(C)CNCC(C)C | 8.01% | 
34 | Oc1ccc(C2CNCCc3c2cc(O)c(O)c3Cl)cc1 (stereo not given) | 14.3% | 
35 | O=C(O)COc1nn(Cc2ccccc2)c2ccccc12 | -18% | 
36 | CC(C)NCC(O)c1ccc(NS(C)(=O)=O)cc1 (stereo not given) |  | inactive
37 | CO[Si](CCCOCC1CO1)(OC)OC (stereo not given) |  | inactive
38 | CCSC(=O)N(CC(C)C)CC(C)C | -8.53% | 
39 | NC(=O)c1ccc([N+](=O)[O-])cc1 | 5.82% | 
40 | CCCN1CCCC[C@H]1C(=O)Nc1c(C)cccc1C | -5.98% | 

test: qHTS assay for small molecules that induce genotoxicity in human embryonic kidney cells expressing luciferase-tagged ATAD5 - cell viability (AID 651634); settings: HEK293T ATAD5-luc cells viability, CellTiter-Fluor, 15.5 h; series mostly up to 83.3 µM; activity, negative = cytotoxicity: at the top concentration; also: nearly all actives have a fitted effect of over 25% in size
Procedure, shortened: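 Live-cell protease activity (CellTiter-Fluor, fluorescence) indicates viability. HEK293T cells with luciferase-tagged ATAD5; 15.5 hr compound treatment at 37C.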

Row | Structure (SMILES) | activity, negative = cytotoxicity | Potency
41 | C[N+](C)(C)CCCCCC[N+](C)(C)C | 24.3% | 
42 | NS(=O)(=O)c1cc2c(cc1Cl)NC(C1CC3C=CC1C3)NS2(=O)=O (stereo not given) | -14.1% | 
43 | OCCOc1ccc(OCCO)cc1 | 10.9% [at 95.3 µM] | 
44 | COC(C)(C)CCCC(C)CC=O (stereo not given) | 13% | 
45 | CCOC(=O)CCC(C)=O | 5.71% | 
46 | NC(=O)COCCN1CCN(C(c2ccccc2)c2ccc(Cl)cc2)CC1 (stereo not given) | -13.2% | 
47 | C=CCCCCCCCCC=O | -19% | 
48 | NS(=O)(=O)c1ccc(C(=O)O)cc1 | 10.3% | 
49 | CC[N+](C)(C)c1cccc(O)c1 | 7.04% [at 39.1 µM] | 
50 | O=C(O)CCCc1ccccc1 | 20.2% | 
51 | CC(=O)c1ccccc1O | 8.13% | 
52 | Cc1cccn2c(=O)c(-c3nnn[nH]3)cnc12 | 18.6% | 
53 | c1ccc([C@H]2CN3CCSC3=N2)cc1 | 21.3% | 
54 | CC(C[N+](C)(C)C)OC(N)=O (stereo not given) | 10.1% | 
55 | CCCCCCCCS(=O)(=O)Cl | 12% [at 95.3 µM] | 
56 | O=[N+]([O-])c1ccc(F)cc1F | 11.2% [at 95.3 µM] | 
57 | CC(=O)OCC(=O)[C@@]1(O)CCC2C3CCC4=CC(=O)CC[C@]4(C)C3[C@@H](O)C[C@@]21C (stereo not given in full) | 15.3% | 
58 | COC(=O)c1c(Cl)c(Cl)c(C(=O)OC)c(Cl)c1Cl |  | inactive
59 | O=C1CCCC(=O)C1 | -6.11% | 
60 | CCOC(=O)c1ccc(C)cc1 | 14.4% | 

Row | Structure (SMILES) | activity, negative = cytotoxicity | Potency
61 | O=C(CCCN1CCN(c2ccccn2)CC1)c1ccc(F)cc1 | 14.8% | 
62 | CC1(C)C(O)C(C)(C)C1O (stereo not given) | 13.1% | 
63 | CC/C=C\CC/C=C/C(OCC)OCC | 9.15% | 
64 | COc1c(N2C[C@@H]3CCCN[C@@H]3C2)c(F)cc2c(=O)c(C(=O)O)cn(C3CC3)c12 |  | inactive
65 | COC(=O)[C@@H](N)Cc1ccc(O)c(O)c1 | -3.96% | 
66 | CCN1CCC[C@H]1CNC(=O)c1c(O)c(Cl)cc(Cl)c1OC | 9.45% | 
67 | OC(CCN1CCCCC1)(c1ccccc1)C1CC2C=CC1C2 (stereo not given) |  | inactive
68 | C1CN(CCOCCN2CCOCC2)CCO1 | 11% | 
69 | COc1nc(N)nc2c1ncn2[C@@H]1O[C@H](CO)[C@@H](O)[C@@H]1O | 6.41% | 
70 | C=C[Si](OC(=C)C)(OC(=C)C)OC(=C)C | 10.2% | 
71 | CCOC(C)(C)C | 16.8% [at 95.3 µM] | 
72 | C=CCS(=O)(=O)O | 5.23% | 
73 | CC(C)CNCC(C)C | 6.27% | 
74 | Oc1ccc(C2CNCCc3c2cc(O)c(O)c3Cl)cc1 (stereo not given) | 7.96% | 
75 | O=C(O)COc1nn(Cc2ccccc2)c2ccccc12 | 0.887% | 
76 | CC(C)NCC(O)c1ccc(NS(C)(=O)=O)cc1 (stereo not given) |  | inactive
77 | CO[Si](CCCOCC1CO1)(OC)OC (stereo not given) |  | inactive
78 | CCSC(=O)N(CC(C)C)CC(C)C | 5.43% | 
79 | NC(=O)c1ccc([N+](=O)[O-])cc1 | 7% | 
80 | CCCN1CCCC[C@H]1C(=O)Nc1c(C)cccc1C | 15.8% | 
